Screens from PubChem BioAssay.
Hits are enriched below; roughly 2.3% of the tested compounds scored in any of these assays.
Mcl1 Bid PPI = disrupts binding of human Mcl-1 to Bid peptide. 220,000 compounds, 0.97% hits. AID 1021. Q07820. TR-FRET Mcl-1/Bid-Dy647 peptide binding, 1536-well. inhibition, % at 21.7 µM;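 active = compounds that cut the binding signal by more than half at the single screening dose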;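 also: His-tagged Mcl-1 with europium anti-His antibody binding Bid BH3 peptide; 0% = Mcl-1 plus peptide wells and 100% = peptide-only wells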
Target sequence (Q07820 whole entry, looked up): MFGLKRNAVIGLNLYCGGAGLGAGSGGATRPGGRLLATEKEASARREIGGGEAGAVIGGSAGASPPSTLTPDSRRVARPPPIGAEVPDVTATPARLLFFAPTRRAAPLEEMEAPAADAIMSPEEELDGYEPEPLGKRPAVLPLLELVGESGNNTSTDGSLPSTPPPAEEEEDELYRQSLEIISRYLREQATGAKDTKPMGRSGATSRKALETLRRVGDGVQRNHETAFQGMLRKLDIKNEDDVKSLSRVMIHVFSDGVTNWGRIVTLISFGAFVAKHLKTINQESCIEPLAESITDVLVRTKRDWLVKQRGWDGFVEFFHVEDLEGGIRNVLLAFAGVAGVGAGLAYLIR
Bcl-xL primary = Bcl-xL (human) inhibition; Q07817; GST-Bcl-xL / FITC-Bim BH3 peptide fluorescence polarization; inhibition, % at 10.9 µM; 320,000 compounds, 0.7% hits; AID 2129;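 active = inhibition above the mean of all tested compounds plus 3 SD, cutoff set per campaign, cut at about 30% in these data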;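 also: 0% = DMSO wells and 100% = unlabeled Bim-BH3 peptide competitor; inhibitors lower millipolarization by displacing the labeled peptide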
Target sequence (Q07817 whole entry, looked up): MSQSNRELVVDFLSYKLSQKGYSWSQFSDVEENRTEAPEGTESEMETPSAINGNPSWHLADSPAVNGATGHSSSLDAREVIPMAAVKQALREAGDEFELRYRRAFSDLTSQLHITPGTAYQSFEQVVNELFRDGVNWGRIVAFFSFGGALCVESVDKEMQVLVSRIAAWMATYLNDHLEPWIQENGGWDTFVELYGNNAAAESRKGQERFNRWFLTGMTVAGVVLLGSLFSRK
Mcl1 Noxa PPI = Mcl-1/Noxa interaction inhibition | inhibition, % at 21.7 µM | TR-FRET Mcl-1/Noxa peptide binding, 2 h | 220,000 compounds, 1.5% hits | Q07820 | AID 1022;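 active = compounds that cut the protein-peptide binding signal by more than 50% relative to plate controls in a single-dose test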;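 also: His-tagged Mcl-1 with rhodamine Noxa BH3 peptide and terbium anti-His antibody; 0% = Mcl-1 plus Noxa peptide wells and 100% = peptide-only wells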
Bim-Mcl-1 = inhibitors of Bim-Mcl-1 interaction, human. 190,000 compounds, 0.1% hits. Bead-based flow cytometry, Bim peptide-Mcl-1 binding. AID 1009. inhibition, % at 10 µM. Q07820; in the data active = inhibition above about 40%;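 also: 0% = no compound tracer wells and 100% = peptide blocker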
MCL1-BIM inh = MCL1-BIM-BH3 interaction inhibition (human); GST-MCL1 / FITC-Bim-BH3 fluorescence polarization; inhibition, % at 10.9 µM; 320,000 compounds, 0.68% hits; AID 2057;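 active = inhibition above the mean inhibition of all tested compounds plus 3 SD, set per campaign, cut at about 40% in these data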;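 also: 0% = DMSO wells and 100% = unlabeled Bim-BH3 peptide control; higher means more loss of mP so more displacement of Bim peptide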
GLD-1 RNA inh = GLD-1-TGE RNA interaction inhibition (C. elegans) | 320,000 compounds, 0.44% hits | purified GLD-1 + fluorescein TGE RNA, fluorescence polarization | inhibition, % at 5.96 µM | Q17339;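 active = percent inhibition above a per-plate cutoff, the plate mean of test compounds plus 3 SD, cut at about 30% in these data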;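 also: 0% = DMSO wells with GLD-1 and probe and 100% = wells lacking GLD-1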
* hit, by the source's call; · = no result given.

SMILES	Mcl1 Bid PPI	Bcl-xL primary	Mcl1 Noxa PPI	Bim-Mcl-1	MCL1-BIM inh	GLD-1 RNA inh
COc1ccc(CNC(=O)[C@H](C)NC(=O)C2CCN(S(=O)(=O)c3ccccc3)CC2)cc1	·	6	·	·	5	3
Brc1ccc(NC2=Nc3ccccc3CC2)cc1	-14	41*	6	1	9	-5
COc1ccc(/C=N/n2c(-c3n[nH]c4c3CCC4)n[nH]c2=S)cc1OC	-79	-32	65*	-6	-21	3
OCC[C@H]1C[C@@H](O)[C@H](O)[C@]2(OCc3ccccc32)O1	·	0	·	·	3	7
COCCN(C(=S)Nc1c(C)cccc1C)C(C)c1cccs1 (centres undefined)	-21	3	4	3	11	1
CSc1nc(SCCO)c2sc3nc(-c4ccco4)c4c(c3c2n1)CC(C)(C)OC4	85*	·	99*	6	·	·
CC(C)c1c(Cl)c(O)c(-c2ccccc2)c(=O)n1-c1ccc(F)cc1	57*	3	31	-1	-1	4
Cc1cc(=O)oc2cc(OCC(=O)N/N=C/c3cc([N+](=O)[O-])ccc3O)ccc12	82*	4	73*	0	10	12
CCCCNC(=S)N(C)/N=C/c1sc(N2CCCCC2)nc1-c1cccs1	-35	39*	11	-6	-3	13
O=C(CCC1CCCN(C(=O)CCC(F)(F)F)C1)NCc1ccc(F)c(F)c1 (centres undefined)	12	1	53*	-1	-1	-7
CC(CCc1ccccc1)NC(=O)CN1C(=O)NC2(CCCCC2)C1=O (centres undefined)	-13	6	6	0	-3	13
Cc1cc(C)c(NC(=O)COC(=O)c2cccc3c2C(=O)c2ccccc2C3=O)c(C)c1	-3	4	4	4	9	11
CN(c1cccc(NC(=O)c2ccccc2N(C)S(C)(=O)=O)c1)S(C)(=O)=O	68*	-3	16	-7	0	5
O=C(Nc1ccc2c(c1)nc1n2CCN(C2CCCCC2)C1)c1ccco1	-55	·	84*	·	·	·
C/C(O)=C(\N=Nc1cc(C)ccc1O)C(N)=O	-6	4	12	3	4	3
O=C(Oc1ccc(C(=S)N2CCC(O)CC2)cc1)c1ccc(Cl)cc1	-51	100*	17	-1	4	7
COc1cc(N2C(=O)C=CC2=O)c(OC)cc1Cl	21	8	59*	·	10	9
Cc1nc2ccccc2c2oc(C(=O)Nc3ccc(C(C)C)cc3)cc12	3	4	6	-9	3	11
N#CC(C#N)=C(N)CSc1cccc[n+]1[O-]	-28	30*	-11	0	31	16
CN1C(=O)c2ccccc2N(C)C1c1cccc(O)c1 (centres undefined)	·	3	·	·	7	3
O=c1c2cnn(-c3ccccc3)c2nc(-c2cccs2)n1-c1cccc(Cl)c1	79*	-7	15	22	-11	2
Cc1ccc2nc(/C(C#N)=C\c3ccc(N4CCCCC4)c([N+](=O)[O-])c3)[nH]c2c1	14	-4	58*	0	-11	-15
O=c1c(-c2ccccc2)coc2c(CN3CCCC3)c(O)ccc12	-9	1	3	-2	6	4
COc1ccc(-c2nnn(Cc3ccccc3)n2)cc1OC	·	0	·	·	-6	6
CCCCN(C)C(=O)c1coc(=O)c2ccccc12	94*	2	-16	-1	4	3
SMILES	Mcl1 Bid PPI	Bcl-xL primary	Mcl1 Noxa PPI	Bim-Mcl-1	MCL1-BIM inh	GLD-1 RNA inh
Cc1c(Cc2ccccc2)c(NCCN(C)C)n2c(nc3ccccc32)c1C#N	-19	3	79*	·	7	1
C=CCSC1=Nc2sccc2C2=NC(=O)CN12	22	6	56*	0	18	-3
C[C@H](CO)N1C[C@H](C)[C@@H](CN(C)C(=O)NC2CCCCC2)Oc2ccc(NS(C)(=O)=O)cc2C1=O	·	·	·	·	·	5
CCOc1ccc(C(=O)N/N=C/c2ccc(-c3ccc(S(=O)(=O)Nc4ncccn4)cc3)o2)cc1	-22	9	46	0	9	0
Cc1ccc(-c2csc3nnc(SCC(=O)N4CCN(Cc5ccccc5)CC4)n23)cc1	-36	-2	12	-4	2	-2
COc1cc(/C=N/N(C)c2ccccc2)cc(Cl)c1O	-23	14	67*	-2	5	12
Cc1ccc(-c2nn(-c3ccccc3)cc2C(N)=O)o1	-21	-6	51*	0	-14	-11
CCCC1=NN2C(=N)/C(=C\c3cc(C)n(Cc4ccccc4)c3C)C(=O)N=C2S1	-16	-5	-1	·	7	-6
O=C(N/N=C/c1cc2c(c([N+](=O)[O-])c1)OCO2)c1ccncc1	·	4	·	·	8	-9
Cc1ccc(N2CC(C(=O)N3CCC(C(=O)Nc4nnc(C(C)(C)C)s4)CC3)CC2=O)cc1 (centres undefined)	·	0	·	·	6	-6
COCCN(C(=O)c1cc(Cl)nc2ccccc12)c1c(N)n(Cc2ccccc2)c(=O)[nH]c1=O	·	-4	·	·	-9	-2
Cc1ccc(NC(=O)/C(=C\c2cccnc2)NC(=O)c2ccco2)cc1	0	89*	9	0	29	29
CCOC(=O)c1c(C)oc2c1c(CN1CCN(CCO)CC1)c(O)c1ccccc12	56*	·	95*	0	·	·
O=C(O)CCn1cc(/C=C\C(=O)c2ccc(Cl)cc2)c(-c2cccc(Br)c2)n1	58*	4	20	-2	1	10
COc1ccccc1CCC(=O)Nc1ccc(S(=O)(=O)Nc2nccs2)cc1	·	5	·	·	-5	11
O=C(COC(=O)c1ccccc1O)NCc1ccc2c(c1)OCO2	·	·	·	·	·	3
Cc1cc(Cl)cc(C)c1OCCOCCNCc1ccccc1	·	0	·	·	2	2
O=C(O)C(O)c1ccco1 (centres undefined)	-25	·	67*	-2	·	·
Cc1nccn1CC(O)COC1CCCCC1 (centres undefined)	62*	0	18	0	-8	-4
COc1cccc(-c2cc(C(=O)Nc3nc4ccccc4s3)c3ccccc3n2)c1	-1	4	-5	-2	6	0
COc1cccc(NC(=O)COC(=O)CCC(=O)c2cccs2)c1	·	-1	·	·	-1	-3
CCc1nnc(SCC(=O)Nc2ccc(N3CCN(S(C)(=O)=O)CC3)cc2)o1	·	1	·	·	-8	0
CN1CCN(NC(=O)/C=C/c2cccc(Cl)c2)CC1	·	4	·	·	1	4
